The values below come from PubChem BioAssay AID1851 (National Center for Advancing Translational Sciences (NCATS), 2009).

About 5,100 (32%) of roughly 16,000 compounds were called active. About 25% were inconclusive and are not listed. The list shows a part of the results. Values without a mark were called inactive. Calls follow the shape of the dose curve; as a rule, active = well fitted curve in the direction sought with a large enough effect; inconclusive = small, poorly fitted or top-dose-only effect, or effect the other way; inactive = no such curve, though single readings can be large or run the other way.
% is scaled to controls: 0 for no effect and ±100 for the full control effect.

Sequence of Cytochrome P450 3A4 (Homo sapiens) (P08684 whole entry, looked up): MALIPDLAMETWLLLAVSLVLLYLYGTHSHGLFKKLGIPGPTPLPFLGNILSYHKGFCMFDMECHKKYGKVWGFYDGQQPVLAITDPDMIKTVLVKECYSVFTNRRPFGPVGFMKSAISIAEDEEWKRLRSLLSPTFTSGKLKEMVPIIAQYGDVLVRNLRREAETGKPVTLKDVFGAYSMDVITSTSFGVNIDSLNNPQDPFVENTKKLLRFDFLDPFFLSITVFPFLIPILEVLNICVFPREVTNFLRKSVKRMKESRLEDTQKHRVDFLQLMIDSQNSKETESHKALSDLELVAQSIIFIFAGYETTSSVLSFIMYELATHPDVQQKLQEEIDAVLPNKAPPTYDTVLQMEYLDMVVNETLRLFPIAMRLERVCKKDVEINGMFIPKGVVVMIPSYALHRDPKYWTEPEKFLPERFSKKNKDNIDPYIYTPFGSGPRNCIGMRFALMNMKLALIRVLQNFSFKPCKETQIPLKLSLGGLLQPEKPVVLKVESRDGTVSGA

This assay concerns the target Cytochrome P450 3A4 (Homo sapiens) (UniProt P08684). In words: Cytochrome panel assay with activity outcomes. The settings on record: recombinant CYP, pro-luciferin dealkylation, luminescence, p450-cyp3a4; series mostly up to 57.1 µM.
Turning to `Cc1cccc(C)c1OC[C@H](C)N`, the AC50 (commonly the concentration at which the activity in the assay is half-maximal) is “inactive”.
`CCOc1cc(/C=C2/C(=N)N3C=CSC3=NC2=O)ccc1OCCCOc1ccccc1C`: the AC50 is 15.8 µM (active).
For `Cn1c(=O)c2[nH]cnc2n(C)c1=O`, the AC50 entry is “inactive”.
As to `Clc1ccc([C@H](Cn2ccnc2)OCc2csc3c(Cl)cccc23)c(Cl)c1`, the AC50 was 0.794 µM (active).
For `CCCCc1[nH]c(=O)c(C#N)c2c1CCCC2`, the AC50 result was “inactive”.
Still for that read-out and setting: next, `Cc1cc(C(=O)O)c(=O)[nH]c1C`: “inactive”.
Take `COc1ccc(Cc2ccccc2C(=O)O)c2ccccc12`: the activity, negative = inhibition was -12.8% [at 11.4 µM].
On to `COC(=O)CSc1nnc(CNc2ccc(Cl)cc2)n1-c1ccccc1`, for which the AC50 was 12.6 µM (active).
The same measure, in the same setting: next, `CC(=O)c1sc(N)c(C(=O)OC(C)C)c1C`: “inactive”.
The same measure, in the same setting: to `N[C@H](C(=O)O)c1ccc(C(=O)O)cc1` belongs “inactive”; to `COc1ccc2[nH]cc(CCNc3ccnc(-c4cccnc4)n3)c2c1`, 1.26 µM (active); to `Cc1ccc(CNC(=O)C2CC(c3ccccc3[N+](=O)[O-])=NO2)o1` (configuration not stated), “inactive”.
On the same count and under the same terms, next, `CCOC(=O)COc1c(OC)cc(Cl)cc1C1Nc2ccccc2C(=O)N1c1cccc(C)c1` (configuration not stated): 3.98 µM (active); `CCOc1cc(CN2CCN(c3ccc(C(C)=O)cc3)CC2)ccc1OC`: “inactive”.
Turning to `O=C(O)c1cccc(C(=O)O)c1S(=O)Cc1ccccc1` (configuration not stated), the activity, negative = inhibition is -7.75% [at 11.4 µM].
As for `CCCc1ccc(C2C3=C(CC(C)(C)CC3=O)NC3=C2C(=O)c2ccccc23)cc1` (configuration not stated), the AC50 is 2.82 µM (active).
Take `Cc1ccc(OCC(=O)NNC(=O)c2cc3ccccc3o2)cc1`: the AC50 entry was “inactive”.
For the compound `CSc1nc(C)cc(Nc2ccc(O)c(CN3CCOCC3)c2)n1`, the activity, negative = inhibition was 0.709% [at 11.4 µM].
As for `COc1ccc(C2=CSC(/N=C/c3ccc(F)cc3)=NN2)cc1`, the activity, negative = inhibition is 0.425% [at 2.29 µM].
The same measure, in the same setting: to `C/C=C\C1=C(CO)C(=O)C2O[C@]2(CC=C(C)C)C1=O` (some centres not stated) belongs -13.4% [at 11.4 µM].
For the compound `CC(C)(C)c1ccc(OC(=O)Nc2ccc(O)c(C(=O)O)c2)cc1`, the activity, negative = inhibition is -11.3% [at 11.4 µM].
Still for that read-out and setting: next, `COc1cc2c(C(=O)NCc3ccc(C)o3)cn(CC(C)C)c(=O)c2cc1OC`: -15.9% [at 2.29 µM].
Same read-out and setting: to `O=C(O)Cc1cccnc1` belongs -12.2% [at 11.4 µM]; to `O=C(O)/C=C(/C(=O)O)[C@]12CCN3CC4=CCO[C@@H]5CC(=O)N[C@@H]1[C@H]5[C@H]4C[C@H]32`, 2.64% [at 11.4 µM].
`O=C(CCN1CCCCC1)N1CCc2c([nH]c3ccccc23)[C@H]1c1cccnc1`: the activity, negative = inhibition was -11.2% [at 11.4 µM].
As to `CCOc1cc(C)c(S(=O)(=O)Nc2ccc3cn[nH]c3c2)cc1C`, the AC50 is 0.316 µM (active).
For the compound `Cc1cccc(Cn2cnc3c(NS(C)(=O)=O)c(C)c(C)cc32)c1`, the AC50 is 2 µM (active).
Turning to `CO[C@]1(NC(=O)[C@H](C(=O)O)c2ccc(O)cc2)C(=O)N2C(C(=O)O)=C(CSc3nnnn3C)CO[C@H]21`, the AC50 entry is “inactive”.
Still for that read-out and setting: next, `O=C(N/N=C/c1ccco1)c1ccccn1`: “inactive”.
Same read-out and setting: to `COc1ccc(-c2ccc(N)[n+](CCCC(=O)O)n2)cc1` belongs “inactive”; to `O=C(c1ccc(C(F)(F)F)cc1)c1c[nH]c(C(=O)NCCCn2ccnc2)c1`, 1 µM (active).
The same measure, in the same setting: next, `FC(F)(F)c1nc(-c2ccncc2)ncc1-c1nnnn1-c1ccccc1`: 5.62 µM (active).
On to `CCCCOc1cc(C(=O)NCCN(CC)CC)c2ccccc2n1`, for which the AC50 entry was “inactive”.
Consider `O=C(N/N=C/c1cccc(Oc2ccccc2)c1)c1cccc(Br)c1`, for which the AC50 result was “inactive”.
In the case of `COc1ccc(C2=Nc3cccc4cccc(c34)N2)cc1`, the AC50 entry was “inactive”.
Consider `CCOC(=O)CN1N=C(/C=C/c2ccc(C)cc2)CCC1=O`, for which the AC50 result was “inactive”.
As to `O=C(c1csnn1)N1CCC2(CCCN(c3ccc(-c4ccccc4)cc3)C2)CC1`, the AC50 was 7.94 µM (active).
Take `Nc1nc(Nc2ccccc2)nc2c1ncn2[C@@H]1O[C@@H](CO)[C@H](O)[C@H]1O`: the AC50 result was “inactive”.
Take `Cc1cc(NC(=O)C2CCCCC2)nc2c1c(=O)oc1ccccc12`: the activity, negative = inhibition was -4.81% [at 2.29 µM].
With `COc1ccc(CNc2ncncc2-c2ccccc2CN(C)C)c(OC)c1`, the AC50 was 0.398 µM (active).
Same read-out and setting: next, `COc1ccc(N2C(N)=NC(N)=NC2(C)C)cc1`: “inactive”; `CSc1nc2c(c(C(F)(F)F)n1)CC(C)CC2` (configuration not stated): “inactive”.
For the compound `COc1ccccc1CNS(=O)(=O)c1ccc2[nH]cc(C(=O)O)c(=O)c2c1`, the AC50 result was “inactive”.
Regarding `Cc1ccc(-n2nnnc2SCC(=O)NNC(=O)c2ccco2)c(C)c1`, the AC50 was 22.4 µM (active).
Consider `Cc1noc(C)c1C(=O)N1CCC[C@@]2(CCN(C(=O)NC(C)C)C2)C1`, for which the AC50 entry was “inactive”.
Turning to `C[C@H]1O[C@@H](CC(=O)O)Cc2c1c(O)c1c(O)cc(-c3cc(=O)c4c(=O)c5c(c(=O)c=4c3=O)C[C@H](CC(=O)O)O[C@@H]5C)c(O)c1c2O`, the activity, negative = inhibition was -6.62% [at 11.4 µM].
Still for that read-out and setting: next, `O=C(O)c1c2c(c(O)c3c1CN(C1CCCCC1)CO3)OCN(C1CCCCC1)C2`: -0.201% [at 11.4 µM].
For `Nc1nc(Cl)cc(N2CCC(c3cc(-c4ccc(Cl)cc4Cl)n[nH]3)CC2)n1`, the AC50 is 20 µM (active).
Consider `CCCCN1C(=O)CC(Sc2ccccc2C(=O)O)C1=O` (configuration not stated), for which the AC50 entry was “inactive”.
As for `Cc1cc2c(nc1C)CCCN2CC(O)CN1CCCc2nc(C)c(C)cc21`, the activity, negative = inhibition was -8.33% [at 11.4 µM].
In the case of `CSc1nc(-c2ccc(C)cc2)[nH]c1S(=O)(=O)c1ccccc1`, the AC50 is 28.2 µM (active).
For `O=C(Oc1ccccc1)N1CCC2(CCCN(c3ccc(-c4ccccc4)cc3)C2)CC1`, the AC50 was 31.6 µM (active).
As for `CCOC(=O)c1ccccc1N/C=C1\CCCCC1=O`, the activity, negative = inhibition was -9.45% [at 11.4 µM].
For `CCCS(=O)(=O)N1CCCC(C(=O)N2CCN(C(=O)OCC)CC2)C1` (configuration not stated), the AC50 result is “inactive”.
Turning to `Cc1cnn(-c2cc(N/N=C/c3ccccc3)ncn2)c1`, the AC50 result was “inactive”.
Same read-out and setting: next, `COc1ccc(CNc2ncnc3ccc(-c4cccc(NS(C)(=O)=O)c4)cc23)c(OC)c1`: 2 µM (active).
Take `CC(=O)OC[C@@H]1O[C@@H](O/N=C2/C[C@@H](O)[C@@H](O)[C@@H]3[C@@H]4C(=O)N(Cc5ccccc5)C(=O)[C@H]4CC[C@@H]23)[C@H](OC(C)=O)[C@H](OC(C)=O)[C@@H]1OC(C)=O`: the activity, negative = inhibition was -27.9% [at 11.4 µM].
Take `Cc1cccc(NC(NC(=O)c2cccnc2)C(Cl)(Cl)Cl)c1` (configuration not stated): the AC50 was 10 µM (active).
Same read-out and setting: to `Cc1cc(C(C)(C)C)c(O)c(C)c1CC1=NCCN1` belongs “inactive”; to `CCCCOC(=O)Nc1ccc(C)c(Cl)c1`, “inactive”; to `COc1cccc(Cn2c(=O)cnc3cnc(N4CCN(C)CC4)nc32)c1`, 15.8 µM (active).
Still for that read-out and setting: next, `CC[N+](C)(CC)CCC[n+]1c(-c2ccccc2)c2cc(N)ccc2c2ccc(N)cc21`: 15.8 µM (active); `O=S(=O)(c1ccccc1)N1CCC2(CCN(Cc3ccccc3)CC2)CC1`: “inactive”.
The same measure, in the same setting: to `CCOC(=O)N1CCC(NC(=O)CSCc2cnn(-c3ccccc3)c2-n2cccc2)CC1` belongs 12.6 µM (active).
With `Cc1nc(CN2CCCCC2)c(O)c(=O)[nH]1`, the activity, negative = inhibition is -5.47% [at 11.4 µM].
As for `COc1ccc(NC(=O)N2CCCC3(CCN(C(=O)c4ccc(OC)cc4)CC3)C2)cc1`, the AC50 is 12.6 µM (active).
As to `CCC(=O)Nc1cccc(NC(=O)c2cccc([N+](=O)[O-])c2)c1`, the AC50 is 22.4 µM (active).
Same read-out and setting: next, `O=c1c(-c2cc(F)cc(F)c2)nc2cnc(N3CCNCC3)nc2n1Cc1cccs1`: 10 µM (active); `COc1ccc(C(=O)N2CCC3(CC2)CN(C(=O)Nc2cccc(C#N)c2)C3)cc1`: 15.8 µM (active); `CN(C)C(=O)c1ccc(-c2nc(N(C)Cc3ccco3)c3ccccc3n2)cc1`: “inactive”.
As to `C/C(=N/NC(=O)c1ccc(NC(=O)c2ccc(F)cc2)cc1)c1ccccc1`, the activity, negative = inhibition was 15.1% [at 0.457 µM].
On to `COc1ccc(CNc2ncncc2-c2ccccc2OC)c(OC)c1`, for which the AC50 was 0.316 µM (active).
For the compound `CCCCn1c(SC(C)C(N)=O)nc2cc(C(=O)OC)ccc2c1=O` (configuration not stated), the AC50 result is “inactive”.
On the same count and under the same terms, next, `O/N=C/c1ccccc1OCc1ccc(Cl)cc1`: 12.6 µM (active); `O=C(CCc1ccccc1)NCc1cccnc1`: 5.01 µM (active).
Same read-out and setting: next, `O=C(c1cnccn1)N1CCC2(CCCN(c3ncccn3)C2)CC1`: “inactive”; `COC(=O)N1CCC2(CC1)CN(C(=O)Nc1cccc(C#N)c1)C2`: “inactive”; `CC(C)(C)NS(=O)(=O)c1ccc(NC(=O)C(Sc2ccccc2)c2ccccc2)cc1` (configuration not stated): 14.1 µM (active).
Consider `CC(=O)OC[C@@H]1O[C@@H](O/N=C2/C[C@@H](O)[C@@H](O)[C@@H]3[C@@H]4C(=O)N(C5CCCCC5)C(=O)[C@H]4CC[C@@H]23)[C@H](OC(C)=O)[C@H](OC(C)=O)[C@@H]1OC(C)=O`, for which the activity, negative = inhibition is -21.5% [at 11.4 µM].
Turning to `Cc1cc(=O)oc(C)c1C(=O)Nc1ccc(Cl)cn1`, the activity, negative = inhibition is -3.08% [at 2.29 µM].
Turning to `CNc1ncnc2c1ncn2[C@@H]1O[C@H](CO)[C@@H](O)[C@@H]1O`, the activity, negative = inhibition is 10% [at 25.6 µM].
Take `CCc1nc(SCC(=O)N2CCCc3ccccc32)c2oc3ccccc3c2n1`: the AC50 was 15.8 µM (active).
For `O=C1[C@H]2[C@H]3[C@H](O)[C@H](O)C/C(=N/OC[C@@H](O)COCc4ccco4)[C@@H]3CC[C@@H]2C(=O)N1C[C@@H]1CCCO1`, the activity, negative = inhibition was -23.9% [at 11.4 µM].
In the case of `CCCCC1(C)Nc2ccccc2-c2nc3ccccc3n21` (configuration not stated), the AC50 was 7.08 µM (active).
For `CNc1ncnc2ccc(-c3cccc(NS(C)(=O)=O)c3)cc12`, the AC50 was 12.6 µM (active).
On the same count and under the same terms, to `CCn1nc(C(=O)Nc2ccccc2C)c(Cl)c1Cl` belongs “inactive”.
On to `O=C(O)CCC(=O)c1ccc2ccc3cccc4ccc1c2c34`, for which the activity, negative = inhibition was -10.9% [at 11.4 µM].
Consider `Cc1nn2c(C)nc3sc4c(c3c2nc1=O)CC(C)(C)OC4`, for which the AC50 entry was “inactive”.
Same read-out and setting: to `O=C(C1CCN(S(=O)(=O)c2cccc3cccnc23)CC1)N1CCN(c2ccccn2)CC1` belongs 3.55 µM (active); to `COC(=O)[C@@]1(Cc2ccc(F)cc2)[C@H]2c3cc(C(=O)N4CCCC4)n(Cc4ccccc4)c3C[C@H]2CN1C(=O)c1ccccc1`, 1 µM (active); to `Cn1cccc1C(=O)N1CCC2(CC1)CN(Cc1cc(C(F)(F)F)cc(C(F)(F)F)c1)C2`, “inactive”.
With `CCCCCCCC/C=C\CCCCCCCC(=O)N[C@@H](CO)Cc1ccc(O)cc1`, the AC50 is 10 µM (active).
On the same count and under the same terms, to `Cc1cccc(NC(=S)N2CCC(N(C)CC3CCCO3)CC2)c1C` (configuration not stated) belongs “inactive”; to `CS(=O)(=O)Nc1cccc(-c2cncnc2Nc2ccccc2)c1`, 0.501 µM (active).
On to `O=C(O)c1cc(S(=O)(=O)NCC2CCCO2)ccc1Cl` (configuration not stated), for which the AC50 result was “inactive”.
Turning to `CC(C)(C)C1CCc2c(C(=O)N/N=C/c3cccs3)csc2C1` (configuration not stated), the activity, negative = inhibition was 5.34% [at 2.29 µM].
Take `CC1=CC(C)(C)Nc2ccc(CSc3ccccc3)cc21`: the AC50 was 3.98 µM (active).
